Assay outcomes as filed in PubChem BioAssay.
The list is not random: actives were taken first. Their share in the collection is about 10%.
Pf growth 48h: inhibits P. falciparum growth in the first generation, 48 h; Potency, µM (doses to about 28.7 µM), for the others: at the top dose activity change, negative = inhibition, usual class: inhibitors; 310,000 tested, 5.9% active; P. falciparum luciferase growth in erythrocytes, 48 h; active means well fitted inhibition curve with a large enough effect; inconclusive means small, poorly fitted or top-dose-only effect, or another doubt; inactive means no such curve, though single readings can be large or run the other way; further: on the % scale 0 is the no-effect control and ±100 the full control effect
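Luminescence readout; reporter = integrated firefly luciferase in P. falciparum. RBC culture at 2% hematocrit, 0.1% parasitemia final, 37 C/5% CO2; decreased signal taken as growth inhibition.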
Pf growth 96h: P. falciparum growth inhibition at 96 hour, primary screen for plastid delayed-death inhibitors | P. falciparum luciferase reporter growth, 96 h | 320,000 tested, 6.9% active | Potency, µM (doses to about 28.7 µM), for inactives: top-dose activity change, negative = inhibition, usual class: inhibitors; active means well fitted inhibition curve with a large enough effect; inconclusive means small, poorly fitted or top-dose-only effect, or another doubt; inactive means no such curve, though single readings can be large or run the other way; further: on the % scale 0 is the no-effect control and ±100 the full control effect
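Compounds incubated with erythrocytes infected by luciferase-expressing P. falciparum (2% hematocrit, 0.05% parasitemia final) for 96 hours, 37 C in 5% CO2. Growth inhibition scored as decreased luciferase luminescence.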
SARS PLP yeast: SARS-CoV PLP inhibition in yeast; S. cerevisiae expressing SARS-CoV PLpro, growth rescue; Potency, µM (titrated, usually from 32.9 µM), for the others: at the top dose activity, positive = growth rescue, actives largely listed as activators; 330,000 tested, 0.19% active; AID 485353; further: 0% is about no effect; nearly all actives have a fitted effect of over 55% in size
NS1 function inh: inhibitors of influenza NS1 protein function | Potency, µM (doses to about 46.1 µM), inactives show top-dose activity, positive = more growth | 270,000 tested, 0.4% active | AID 2326; further: actives are rising curves; nearly all actives have a fitted effect of over 50% in size
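Growth recovery, yeast-based: influenza A NS1 expressed in S. cerevisiae causes slow growth, and suppressors are detected by OD600. The parent strain without NS1 is used as positive control.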
Numbers without * were called inactive; [ ] = dose if it differs, or a comment. Unless noted, the call rests on the fitted dose curve. Potency means the concentration at half of the fitted maximal effect.

Results for COc1cccc(CNC(=O)c2ccc(S(=O)(=O)N3CCCC3)cc2)c1 ?
Pf growth 48h: -8.0%; SARS PLP yeast: 1.8%; NS1 function inh: -2.2%

What do the screens show for `Nc1scc2c(C(=O)N/N=C/c3ccc(Cl)cc3)nn(-c3ccccc3)c(=O)c12`?
Pf growth 48h: inconclusive; Pf growth 96h: 5.22µM*; SARS PLP yeast: -0.6%; NS1 function inh: 20.7%

Results for O=C1OCCC1Sc1nc2ccccc2n1-c1ccccc1 (configuration not stated) ?
Pf growth 96h: 11.7µM*; SARS PLP yeast: 1.5%; NS1 function inh: -6.4%

Results for Cc1nn(C(C)C(=O)NC2CCC(C)CC2)c(=O)c2nn(-c3ccccc3)c(C)c12 (configuration not stated) ?
Pf growth 48h: -2.3%; Pf growth 96h: 15.7%; SARS PLP yeast: -2.0%; NS1 function inh: -2.9%

What do the screens show for `COc1ccc(CN(C)CC(O)COc2ccc(-c3ccccc3)cc2)cc1OC` (configuration not stated)?
Pf growth 48h: inconclusive; Pf growth 96h: 0.0%; SARS PLP yeast: -18.0%; NS1 function inh: -5.1%

What do the screens show for `CC(=NCCCn1ccnc1)c1c(O)n(C)c(=O)n(C)c1=O`?
Pf growth 48h: 26.5%; Pf growth 96h: 10.4µM*; SARS PLP yeast: -2.8%; NS1 function inh: 0.2%

Results for CCC(=O)N1CCc2cc(Br)cc(S(=O)(=O)N3CCC(C(=O)NCCCOC(C)C)CC3)c21 ?
Pf growth 48h: 2.94µM*; Pf growth 96h: inconclusive; SARS PLP yeast: 11.1%; NS1 function inh: -9.6%

Results for COc1ccc(/C=N/Nc2nc(-c3cccc(S(=O)(=O)N4CCCC4)c3)cs2)c(OC)c1 ?
Pf growth 48h: 13.1µM*; Pf growth 96h: inconclusive; SARS PLP yeast: 2.9%; NS1 function inh: inconclusive

How did CCCn1c(N)cc(=O)n(C)c1=O do in these assays?
Pf growth 48h: 6.0%; Pf growth 96h: 9.6%; SARS PLP yeast: 2.6%; NS1 function inh: 3.7%

Results for O=C(CCSc1ccccc1)NC1CCCCCC1 ?
Pf growth 48h: 28.7%; Pf growth 96h: 14.4%; SARS PLP yeast: -1.9%; NS1 function inh: -2.6%

Results for Cc1cc(=O)oc2cc(OCC3CC(c4ccc(Cl)cc4)=NO3)ccc12 (configuration not stated) ?
Pf growth 48h: 8.8%; SARS PLP yeast: 4.2%; NS1 function inh: 19.3%

What do the screens show for `O=C(O)c1cc(S(=O)(=O)N2CCN(S(=O)(=O)c3ccc4ccccc4c3)CC2)ccc1Br`?
SARS PLP yeast: 3.5%

How did CCOc1ccc(S(=O)(=O)Nc2ccn(C)n2)cc1 do in these assays?
Pf growth 48h: -6.6%; Pf growth 96h: -17.8%; SARS PLP yeast: -8.4%

What do the screens show for `N#C/C(=C(/O)COC(=O)c1ccc(Cl)c(S(=O)(=O)N2CCOCC2)c1)c1nc2ccccc2[nH]1`?
Pf growth 48h: 14.1%; Pf growth 96h: -12.3%; SARS PLP yeast: 0.6%; NS1 function inh: inconclusive

Results for C=CC[C@H](CC(=O)OC(C)(C)C)C(=O)OC[C@H]1CCCN1C(=O)[C@@H](CC=C)CC(=O)N(CCO)Cc1ccccc1 ?
SARS PLP yeast: 1.2%

What do the screens show for `COc1cc(NC(=O)C2CCCN(c3ncnc4c3nc3n4CCCCC3)C2)cc(OC)c1OC` (configuration not stated)?
Pf growth 48h: inconclusive; Pf growth 96h: 13.1µM*; SARS PLP yeast: 1.8%; NS1 function inh: -9.2%

What do the screens show for `O=C(c1cc([N+](=O)[O-])ccc1N1CCCCC1)N1CCCC1`?
Pf growth 48h: 31.1%; Pf growth 96h: 7.38µM*; SARS PLP yeast: 1.7%; NS1 function inh: 5.2%

Results for O=C(Nc1nc(-c2ccccc2)cs1)C1c2ccccc2Oc2ccccc21 ?
Pf growth 48h: 11.7µM*; Pf growth 96h: 10.4µM*; SARS PLP yeast: 5.2%; NS1 function inh: 1.9%

What do the screens show for `COc1ccc(/C=N/NC(=O)CNC(=O)C2COc3ccccc3O2)cc1OC` (configuration not stated)?
Pf growth 48h: -16.0%; Pf growth 96h: 40.2%; SARS PLP yeast: -5.1%; NS1 function inh: -1.5%

What do the screens show for `Cc1ccc2c(C(=O)CN3CCN(C(=O)c4ccco4)CC3)c(C)[nH]c2c1`?
Pf growth 48h: inconclusive; Pf growth 96h: inconclusive; SARS PLP yeast: 0.0%; NS1 function inh: -5.3%

How did O=C(COc1ccc(Br)cc1F)Nc1nnc(C2CC2)s1 do in these assays?
SARS PLP yeast: 0.4%

What do the screens show for `O=[N+]([O-])c1cccc(S(=O)(=O)NC2CC3CCC2C3)c1` (configuration not stated)?
Pf growth 48h: 9.6%; Pf growth 96h: -25.1%; SARS PLP yeast: -1.1%; NS1 function inh: -22.6%

How did CC(C)(C)c1ccc(OCCCC(=O)Nc2cccc(S(=O)(=O)N3CCOCC3)c2)cc1 do in these assays?
Pf growth 48h: inconclusive; Pf growth 96h: inconclusive; SARS PLP yeast: 3.7%

Results for CC(C)Cc1nnc(NC(=O)CCC(=O)NC2CCCCC2)s1 ?
Pf growth 48h: -14.9%; Pf growth 96h: inconclusive; SARS PLP yeast: 2.5%; NS1 function inh: 5.3%

Results for COc1ccc(C2c3ccc(O)cc3Oc3ncn(Cc4ccccc4)c(=N)c32)cc1OC (configuration not stated) ?
Pf growth 48h: 11.7µM*; Pf growth 96h: inconclusive; SARS PLP yeast: -0.3%; NS1 function inh: 5.3%

Results for CC(=O)Nc1ccc(C)c(NS(=O)(=O)c2cccc(C(F)(F)F)c2)c1 ?
Pf growth 48h: 1.85µM*; Pf growth 96h: 3.7µM*; SARS PLP yeast: 0.8%; NS1 function inh: 4.2%

How did CC(C)n1cc(/C=N/Nc2ccc(Cl)c(C(=O)O)c2)c2ccccc21 do in these assays?
Pf growth 48h: 130.9%; Pf growth 96h: 15.9%; SARS PLP yeast: -3.3%; NS1 function inh: 14.7%

How did CC(NC(=O)c1cc(-c2ccc(O)cc2)on1)c1ccccc1 (configuration not stated) do in these assays?
NS1 function inh: -147.6%

Results for CCOc1cccc(N(C(=O)CCC(=O)Nc2cc(C)on2)C(C(=O)NC(C)(C)C)c2ccc(OC)cc2)c1 (configuration not stated) ?
Pf growth 48h: 3.29µM*; Pf growth 96h: inconclusive; SARS PLP yeast: 1.5%; NS1 function inh: -4.2%

How did COc1ccc(/C=C/CN2CCCC(CCC(=O)NCc3ccc(F)c(F)c3)C2)cc1 (configuration not stated) do in these assays?
Pf growth 48h: 13.1µM*; Pf growth 96h: 2.4%; SARS PLP yeast: 0.8%; NS1 function inh: -2.3%

What do the screens show for `CC1=C/C(=N\OS(=O)(=O)c2ccccc2)C(C)=CC1=O`?
Pf growth 96h: 4.15µM*; SARS PLP yeast: -45.6%; NS1 function inh: -147.1%

What do the screens show for `O=C(CSCc1cc(=O)n2nc(C3CC3)sc2n1)Nc1ccccc1Cl`?
Pf growth 48h: inconclusive; Pf growth 96h: 3.29µM*; SARS PLP yeast: -1.9%; NS1 function inh: -3.6%

How did COc1cccc(Cn2nc3c4cc(F)ccc4n(Cc4ccc(F)cc4)cc-3c2=O)c1 do in these assays?
Pf growth 48h: -0.9%; Pf growth 96h: 1.65µM*; SARS PLP yeast: -1.0%; NS1 function inh: 4.6%

What do the screens show for `COc1ccc(C2CN=NC23CCc2ccccc2C3=O)cc1` (configuration not stated)?
Pf growth 48h: 13.1µM*; Pf growth 96h: inconclusive; SARS PLP yeast: -0.9%; NS1 function inh: -0.4%
